# Source: PubChem BioAssay (NCATS)
# Values joined by “and” are separate entries in the source; they are usually repeats but may differ in a detail not shown here. Equal entries are not always repeated. Records with an inconclusive call do not appear. Entries that show only a call come without a potency. Values without a mark were called inactive. Active and inactive are the calls of the source. The call rests on the fitted dose curve; in most records, active means well fitted inhibition curve with a large enough effect; inconclusive means small, poorly fitted or top-dose-only effect; inactive means flat fitted curve, though single readings scatter.
# Key:
# ECU = test: qHTS profiling for inhibitors of Plasmodium falciparum proliferation (AID 504749); conditions: P. falciparum in erythrocytes, SYBR Green DNA, 72 h; series mostly up to 28.7 µM
# Method in brief: (§1)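 In a 72 h erythrocytic culture (37 C, humidified, 5% CO2) at 2.5% hematocrit and 0.3% starting parasitemia, compounds were tested; SYBR Green I in detergent lysis buffer stained parasite DNA overnight.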
# FAB9 = test: as above; conditions: P. falciparum in erythrocytes, SYBR Green DNA, 72 h; series mostly up to 28.7 µM
# Method in brief: as §1
# GB4 = test: as above; conditions: P. falciparum in erythrocytes, SYBR Green DNA, 72 h; series mostly up to 28.7 µM
# Method in brief: as §1
# HB3 = test: as above; conditions: P. falciparum in erythrocytes, SYBR Green DNA, 72 h; series mostly up to 28.7 µM
# Method in brief: as §1
# ICS = test: as above; conditions: P. falciparum in erythrocytes, SYBR Green DNA, 72 h; series mostly up to 28.7 µM
# Method in brief: as §1
# JCK = test: as above; conditions: P. falciparum in erythrocytes, SYBR Green DNA, 72 h; series mostly up to 28.7 µM
# Method in brief: as §1
# N140 = test: as above; conditions: P. falciparum in erythrocytes, SYBR Green DNA, 72 h; series mostly up to 28.7 µM
# Method in brief: as §1
# P93_24 = test: as above; conditions: P. falciparum in erythrocytes, SYBR Green DNA, 72 h; series mostly up to 28.7 µM
# Method in brief: as §1
# P94_40 = test: as above; conditions: P. falciparum in erythrocytes, SYBR Green DNA, 72 h; series mostly up to 28.7 µM
# Method in brief: as §1
# PAD = test: as above; conditions: P. falciparum in erythrocytes, SYBR Green DNA, 72 h; series mostly up to 28.7 µM
# Method in brief: as §1
# PC15 = test: as above; conditions: P. falciparum in erythrocytes, SYBR Green DNA, 72 h; series mostly up to 28.7 µM
# Method in brief: as §1
# PC26 = test: as above; conditions: P. falciparum in erythrocytes, SYBR Green DNA, 72 h; series mostly up to 28.7 µM
# Method in brief: as §1
# PC49 = test: as above; conditions: P. falciparum in erythrocytes, SYBR Green DNA, 72 h; series mostly up to 28.7 µM
# Method in brief: as §1
# SC27B = test: as above; conditions: P. falciparum in erythrocytes, SYBR Green DNA, 72 h; series mostly up to 28.7 µM
# Method in brief: as §1
# TAB109 = test: as above; conditions: P. falciparum in erythrocytes, SYBR Green DNA, 72 h; series mostly up to 28.7 µM
# Method in brief: as §1
# TAB113 = test: as above; conditions: P. falciparum in erythrocytes, SYBR Green DNA, 72 h; series mostly up to 28.7 µM
# Method in brief: as §1
# TAB165 = test: as above; conditions: P. falciparum in erythrocytes, SYBR Green DNA, 72 h; series mostly up to 28.7 µM
# Method in brief: as §1
# W2 = test: as above; conditions: P. falciparum in erythrocytes, SYBR Green DNA, 72 h; series mostly up to 28.7 µM
# Method in brief: as §1
# CRL-7250 = normal cell line; test: Cytotoxic Profiling of Annotated Libraries Using Quantitative High-Throughput Screening (AID 1296008); conditions: Five cell lines viability, CellTiter-Glo ATP luminescence, 48-72 h; max response: hits give low values
# Method in brief: (§2)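 Cytotoxicity was measured as CellTiter-Glo ATP luminescence, read after 10 min at room temperature. Compound treatment of the cells lasted 48 or 72 hr at 37 degrees Celsius in a qHTS format.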
# HEK293 = test: as above; conditions: Five cell lines viability, CellTiter-Glo ATP luminescence, 48-72 h; max response: hits give low values
# Method in brief: as §2
# Further: nearly all actives have a fitted effect of over 60% in size.
# Potency means the concentration at half of the fitted maximal effect.
compound,measurement,setting,value
CCn1cc(C(=O)O)c(=O)c2cnc(N3CCCC3)nc21,Potency,ECU,inactive
same,Potency,FAB9,inactive
same,Potency,GB4,inactive
same,Potency,HB3,inactive
same,Potency,ICS,inactive
same,Potency,JCK,inactive
same,Potency,N140,inactive
same,Potency,P93_24,inactive
same,Potency,P94_40,inactive
same,Potency,PAD,inactive
same,Potency,PC15,inactive
same,Potency,PC26,inactive
same,Potency,PC49,inactive
same,Potency,SC27B,inactive
same,Potency,TAB109,inactive
same,Potency,TAB113,inactive
same,Potency,TAB165,inactive
same,Potency,W2,inactive
same,max response,CRL-7250,4.85%
same,max response,HEK293,1.04%
COc1cccc2c1C(=O)c1c(O)c3c(c(O)c1C2=O)C[C@@](O)(C(C)=O)C[C@@H]3O[C@H]1C[C@H](N)[C@H](O)[C@H](C)O1,Potency,ECU,8910 nM (active)
same,Potency,FAB9,3980 nM (active)
same,Potency,GB4,1900 nM (active)
same,Potency,HB3,4470 nM (active)
same,Potency,ICS,1410 nM (active)
same,Potency,JCK,11200 nM (active)
same,Potency,N140,4470 nM (active)
same,Potency,P93_24,3980 nM (active)
same,Potency,P94_40,3550 nM (active)
same,Potency,PAD,4470 nM (active)
same,Potency,PC15,10000 nM (active)
same,Potency,PC26,5360 nM (active)
same,Potency,PC49,7080 nM (active)
same,Potency,SC27B,5010 nM (active)
same,Potency,TAB109,3550 nM (active)
same,Potency,TAB113,5010 nM (active)
same,Potency,TAB165,2240 nM (active)
same,Potency,W2,1350 nM (active)
same,Potency,CRL-7250,75 nM (active)
same,Potency,HEK293,47.3 nM (active)
O=C(O)CNC(=O)c1ccccc1,Potency,ECU,inactive
same,Potency,FAB9,inactive
same,Potency,GB4,inactive
same,Potency,HB3,inactive
same,Potency,ICS,inactive
same,Potency,JCK,inactive
same,Potency,N140,inactive
same,Potency,P93_24,inactive
same,Potency,P94_40,inactive
same,Potency,PAD,inactive
same,Potency,PC15,inactive
same,Potency,PC26,inactive
same,Potency,PC49,inactive
same,Potency,SC27B,inactive
same,Potency,TAB109,inactive
same,Potency,TAB113,inactive
same,Potency,TAB165,inactive
same,Potency,W2,inactive
same,max response,CRL-7250,2.85%
same,max response,HEK293,-10.7%
OC[C@H]1O[C@H](O[C@]2(CCl)O[C@H](CCl)[C@@H](O)[C@@H]2O)[C@H](O)[C@@H](O)[C@H]1Cl,outcome,CRL-7250,inactive
same,max response,HEK293,-9.55%
same,outcome,HEK293,inactive
Cc1onc(-c2c(Cl)cccc2Cl)c1C(=O)N[C@@H]1C(=O)N2[C@@H]1SC(C)(C)[C@@H]2C(=O)O,max response,CRL-7250,-3.36% and -1.59%
same,max response,HEK293,-5.63%
same,outcome,HEK293,inactive
COc1cc(OC)cc(OC)c1,Potency,ECU,inactive
same,Potency,FAB9,inactive
same,Potency,GB4,inactive
same,Potency,HB3,inactive
same,Potency,ICS,inactive
same,Potency,JCK,inactive
same,Potency,N140,inactive
same,Potency,P93_24,inactive
same,Potency,P94_40,inactive
same,Potency,PAD,inactive
same,Potency,PC15,inactive
same,Potency,PC26,inactive
same,Potency,PC49,inactive
same,Potency,SC27B,inactive
same,Potency,TAB109,inactive
same,Potency,TAB113,inactive
same,Potency,TAB165,inactive
same,Potency,W2,inactive
same,max response,CRL-7250,-8.4%
same,max response,HEK293,0.846%
CCCCC(CC)CN=C(N)NC(N)=NCCCCCCN=C(N)NC(N)=NCC(CC)CCCC (stereo not given),Potency,ECU,1120 nM (active)
same,Potency,FAB9,1780 nM (active)
same,Potency,GB4,1510 nM (active)
same,Potency,HB3,2240 nM (active)
same,Potency,ICS,316 nM (active)
same,Potency,JCK,3980 nM (active)
same,Potency,N140,1000 nM (active)
same,Potency,P93_24,1780 nM (active)
same,Potency,P94_40,1260 nM (active)
same,Potency,PAD,891 nM (active)
same,Potency,PC15,2820 nM (active)
same,Potency,PC26,1510 nM (active)
same,Potency,PC49,2240 nM (active)
same,Potency,SC27B,2000 nM (active)
same,Potency,TAB109,1120 nM (active)
same,Potency,TAB113,1780 nM (active)
same,Potency,TAB165,1260 nM (active)
same,Potency,W2,1070 nM (active)
same,Potency,CRL-7250,7500 nM (active)
same,Potency,HEK293,2990 nM (active)
CCCCCCC[N+](CC)(CC)CCCCc1ccc(Cl)cc1,Potency,ECU,1580 nM (active)
same,Potency,FAB9,3550 nM (active)
same,Potency,GB4,721 nM (active)
same,Potency,HB3,2510 nM (active)
same,Potency,ICS,708 nM (active)
same,Potency,JCK,3160 nM (active)
same,Potency,N140,2510 nM (active)
same,Potency,P93_24,2240 nM (active)
same,Potency,P94_40,2000 nM (active)
same,Potency,PAD,3980 nM (active)
same,Potency,PC15,1580 nM (active)
same,Potency,PC26,2030 nM (active)
same,Potency,PC49,3160 nM (active)
same,Potency,SC27B,2820 nM (active)
same,Potency,TAB109,2000 nM (active)
same,Potency,TAB113,2240 nM (active)
same,Potency,TAB165,2000 nM (active)
same,Potency,W2,1610 nM (active)
same,Potency,CRL-7250,7500 nM (active)
same,Potency,HEK293,6680 nM (active)
CC(C)(C(=O)c1cccnc1)c1cccnc1,Potency,ECU,inactive
same,Potency,FAB9,inactive
same,Potency,GB4,inactive
same,Potency,HB3,inactive
same,Potency,ICS,inactive
same,Potency,JCK,10000 nM (active)
same,Potency,N140,inactive
same,Potency,P93_24,inactive
same,Potency,P94_40,inactive
same,Potency,PAD,inactive
same,Potency,PC15,inactive
same,Potency,PC26,inactive
same,Potency,SC27B,inactive
same,Potency,TAB109,inactive
same,Potency,TAB113,inactive
same,Potency,TAB165,inactive
same,Potency,W2,inactive
same,max response,CRL-7250,-2.01%
same,outcome,HEK293,inactive
O=c1[nH]c(=O)n([C@H]2CCCO2)cc1F,max response,CRL-7250,4.85% and -6.48%
same,max response,HEK293,1.04%
same,outcome,HEK293,inactive
CC1(C)O[C@@H]2C[C@H]3[C@@H]4C[C@H](F)C5=CC(=O)CC[C@]5(C)[C@H]4[C@@H](O)C[C@]3(C)[C@]2(C(=O)CO)O1,max response,CRL-7250,2.33%
same,outcome,HEK293,inactive
CCCN1CCCC[C@H]1C(=O)Nc1c(C)cccc1C,Potency,ECU,inactive
same,Potency,FAB9,inactive
same,Potency,GB4,15100 nM (active)
same,Potency,HB3,inactive
same,Potency,ICS,inactive
same,Potency,JCK,inactive
same,Potency,N140,inactive
same,Potency,P93_24,inactive
same,Potency,P94_40,inactive
same,Potency,PAD,inactive
same,Potency,PC15,inactive
same,Potency,PC26,inactive
same,Potency,PC49,inactive
same,Potency,SC27B,inactive
same,Potency,TAB109,inactive
same,Potency,TAB113,inactive
same,Potency,TAB165,inactive
same,Potency,W2,4780 nM (active)
same,max response,CRL-7250,-6.22%
same,max response,HEK293,-0.54%
